Experimental data: PubChem BioAssay AID2766 (Sanford-Burnham Center for Chemical Genomics, 2010)
Some of the results follow. Calls of active or inactive are those of the source. Cut-off read from the data, not from the text of the source: active = inhibition above about 50%; inactive = the rest.

Target: Apelin receptor (Homo sapiens) (UniProt P35414)
Assay: APJ antagonists blocking beta-arrestin recruitment, confirmation, cell-based, luminescence, single concentration, uHTS hits (AID 2766)
Conditions: antagonist mode, at 20 µM, active compounds read high

Sequence of Apelin receptor (Homo sapiens) (P35414 whole entry, looked up): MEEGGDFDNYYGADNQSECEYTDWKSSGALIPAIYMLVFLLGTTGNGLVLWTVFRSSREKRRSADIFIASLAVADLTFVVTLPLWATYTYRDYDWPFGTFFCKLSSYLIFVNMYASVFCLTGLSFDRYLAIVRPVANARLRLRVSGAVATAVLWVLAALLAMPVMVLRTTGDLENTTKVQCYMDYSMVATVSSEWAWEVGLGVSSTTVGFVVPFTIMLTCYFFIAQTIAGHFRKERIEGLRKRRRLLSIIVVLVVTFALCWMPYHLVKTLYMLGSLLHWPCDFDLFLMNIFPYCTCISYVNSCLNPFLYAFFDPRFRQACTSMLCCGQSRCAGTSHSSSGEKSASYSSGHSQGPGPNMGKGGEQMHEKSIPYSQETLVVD

inhibition, inactive:
COc1cc(NS(=O)(=O)c2ccc3ccccc3c2)c2ncccc2c1 -7.35%
CC(CN1CCOCC1)OC(=O)c1ccc(C(C)(C)C)cc1 (centres undefined) 26.5%
Cc1cccc(-n2c(O)c(C=Nc3ccccc3N)c(=O)[nH]c2=O)c1 8.93%
COc1cc(/C=N\NC(=O)CNC(=O)c2cccc([N+](=O)[O-])c2)ccc1O 2.71%
CCc1ccc2c(c1)C1(NN=C(c3ccccc3)S1)C(=O)N2 (centres undefined) 42.9%
CCOC(=O)c1cnc(Nc2nc3ccccc3o2)nc1CSC(=S)N1CCCCC1 -22.6%
Cc1cccc2cc3c(N)c(C(=O)N4CCCc5ccccc54)sc3nc12 47.9%
COc1cc(/C=C(\C#N)c2nc3c(s2)CC(C)CC3)ccc1O (centres undefined) 44.7%
O=C(CCc1nc2ccccc2c(=O)[nH]1)OCC(=O)c1cccc(Cl)c1 37.2%
S=C(NNC(=S)NC1CC2CCC1C2)NC1CC2C=CC1C2 (centres undefined) 49.1%
CC(=O)C1=C(O)C(=O)N(c2ccc(S(N)(=O)=O)cc2)C1c1ccccc1F (centres undefined) 43.9%
CC(=O)Nc1ccc(NC(=O)c2sc3nc4c(c(-c5ccc(C)cc5)c3c2N)CCC4)cc1 5.53%
O=[N+]([O-])c1ccccc1S(=O)(=O)Nc1cccc2cccnc12 4.57%
O=C(CSc1cccc2cccnc12)N/N=C/c1cccnc1 43.5%

inhibition, active:
CC(C)OC(=O)CN1C(=O)C(=O)c2ccccc21 158%
COc1cccc2sc(Nc3nc(C)c(C(C)=O)s3)nc12 94%
COc1ccc(NC(=O)/C(Cl)=C(/Cl)S(=O)Cc2ccc(C)cc2)cn1 (centres undefined) 106%
CN(C)S(=O)(=O)c1cccc(NC(=S)N/N=C/C(=O)c2ccccc2)c1 52.4%
COc1ccc(CS(=O)/C(Cl)=C(/Cl)C(=O)Nc2ccc(OC)nc2)cc1 (centres undefined) 100%
CC(=O)/C(=N\Nc1ccc(Cl)cc1Cl)Sc1cccc2cccnc12 78%
CSCCC(NC(=O)COc1ccccc1)C(=O)OCC(=O)c1cc2ccccc2o1 (centres undefined) 87.8%
CN1/C(=c2/s/c(=C3/C(=O)N(c4ccccc4)NC3=Nc3ccccc3)n(C)c2=O)C(C)(C)c2ccccc21 55.3%
Cc1cc(/C=N/Nc2ccc([N+](=O)[O-])cn2)c(C)n1-c1cccc(C(=O)O)c1 75.3%
O=C1Nc2ccc([N+](=O)[O-])cc2C1=Nc1cccc(CO)c1 72.5%
O=C1Nc2ccc(Br)cc2/C1=N/N=C/C1=C(N2CCOCC2)C(=C\c2ccccc2)/CC1 75.1%
Oc1ccc(N=Nc2nccs2)c(O)c1 79.8%
COc1cc(/C=C2/SC(=S)N(Cc3ccccc3)C2=O)cc(OC)c1O 94.7%
O=c1ccc2c(-c3ccccc3S(=O)(=O)O)c3ccc(O)c(O)c3oc-2c1O 69.9%
COC(=O)c1ccc(NCC(=O)c2ccccc2)cc1 63.5%
Cc1csc(NC(=S)Nc2cccc(Cl)c2)n1 55.8%
O=[N+]([O-])c1cc(Cl)cc(/C=N/NC(=S)Nc2cc(S(=O)(=O)N3CCOCC3)ccc2Cl)c1O 62.4%
O=[N+]([O-])c1c(NCCO)cc(Sc2nc3ccccc3s2)c2nonc12 105%
O=C(CCl)NNc1cccc(Cl)n1 145%
CC1CC2=C(CC1/C=N/NC(N)=S)C(C)(C)CCC2 (centres undefined) 103%
